Experimental findings from PubChem BioAssay (EPA / NIEHS) are described below.

Experiment [1] has as its system Brachyury (BRA) Protein Expression, Deisenroth Lab, TBXT (gene 6862). In words: CCTE_Deisenroth_DEVTOX-GLR_legacy_Bra: (Legacy) CCTE's DevTox GLR-Endo Assay Evaluation of Brachyury (BRA) Protein Expression, Deisenroth Lab (AID 2284329). In a few lines: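 High-content imaging of fixed RUES2-GLR cells after a 48-hour differentiation with two compound exposures yields percent cells whose Bra signal exceeds pluripotent control median by 5x BMAD; values are baseline-corrected to DMSO.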

Experiment [2] can be described thus: CCTE_Deisenroth_DEVTOX-GLR_legacy_CellCount: (Legacy) Viability Assessment in CCTE's DevTox GLR-Endo Assay, Deisenroth Lab (AID 2284331). The settings on record: actives raise or lower the signal. The method in brief:
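RUES2-GLR human pluripotent cells were seeded 24 h, then differentiated 48 h with two compound doses at 24 h intervals (10-point, 1 nM - 200 uM). Fixed nuclei were imaged and counted; bidirectional fitting versus 0.2% DMSO.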

The subject of experiment [3] is SRY-box transcription factor 17 (SOX17) Protein Expression, Deisenroth Lab, SOX17 (gene 64321). In words: CCTE_Deisenroth_DEVTOX-GLR_legacy_Sox17: (Legacy) CCTE's DevTox GLR-Endo Assay Evaluation of SRY-box transcription factor 17 (SOX17) Protein Expression, Deisenroth Lab (AID 2284341). The settings on record: actives raise or lower the signal. The method in brief:
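Percent SOX17-positive cells, scored by high-content imaging as mean intensity exceeding pluripotent-control median by 5x BMAD, divided by cell count. Human RUES2-GLR endoderm differentiation, 48 h, two exposures 24 h apart, 1 nM–200 uM; DMSO-referenced bidirectional fitting.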

The test system of experiment [4] is SRY-box transcription factor 2 (SOX2) Protein Expression, Deisenroth Lab, SOX2 (gene 6657). In words: CCTE_Deisenroth_DEVTOX-GLR_legacy_Sox2: (Legacy) CCTE's DevTox GLR-Endo Assay Evaluation of SRY-box transcription factor 2 (SOX2) Protein Expression, Deisenroth Lab (AID 2284346). The method in brief: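 Two exposures, 24 h apart, during 48 h defined-media differentiation of seeded RUES2-GLR cells; nuclei-stained cells imaged. Sox2 positivity called at 5x BMAD above endoderm control median, DMSO median subtracted.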

The test system of experiment [5] is SRY-box transcription factor 17 (SOX17) Protein Expression, Deisenroth Lab, SOX17 (gene 64321). In words: CCTE_Deisenroth_DEVTOX-GLR_Endo_SOX17: CCTE's DevTox GLR-Endo Assay Evaluation of SRY-box transcription factor 17 (SOX17) Protein Expression, Deisenroth Lab (AID 2284413). In a few lines:
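Fluorescent microscopy of a SOX17 reporter in RUES2-GLR pluripotent cells scored endoderm differentiation after 48 h and two 24-h-spaced exposures. Values are percent change in SOX17+ population against 0.2% DMSO, n=4 experimental replicates.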

Experiment [6] deals with Brachyury (BRA) Protein Expression, TBXT (gene 6862). In words: CCTE_Deisenroth_DEVTOX-GLR_Endo_BRA: CCTE's DevTox GLR-Endo Assay Evaluation of Brachyury (BRA) Protein Expression, Deisenroth Lab (AID 2284417). The method in brief:
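Endpoint is the fraction of BRA reporter-positive cells over total nuclei, corrected by subtracting the 0.2% DMSO value. Chemicals (1 nM - 200 uM, 10 points) were dosed twice during 48 h differentiation of RUES2-GLR cells, read by imaging.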

Experiment [7] can be described thus: CCTE_Deisenroth_DEVTOX-GLR_Endo_CellCount: Viability Assessment in CCTE's DevTox GLR-Endo Assay, Deisenroth Lab (AID 2284420). The method in brief: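 Measured 48 h after dosing: fluorescent nuclei counted by imaging in human RUES2-GLR cells under defined differentiation media, tested at 1 nM - 200 uM. Values are percent cell-count change relative to 0.2% DMSO.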

Experiment [8] deals with SRY-box transcription factor 17 (SOX17) Protein Expression, Deisenroth Lab, SOX17 (gene 64321). Nature of the experiment: CCTE_Deisenroth_DEVTOX-GLR_Pluri_SOX17: CCTE's DevTox GLR-Pluri Assay Evaluation of SRY-box transcription factor 17 (SOX17) Protein Expression, Deisenroth Lab (AID 2284427; active = hit-call score of the fitted dose curve at least 0.9, where 1 is the maximum). In a few lines:
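Using an inducible fluorescent SOX17 reporter in human pluripotent RUES2-GLR cells, compounds (1 nM - 200 uM) were given twice over 48 h differentiation. Percent SOX17+ cells minus DMSO control came from high-content image analysis.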

The subject of experiment [9] is SRY-box transcription factor 2 (SOX2) Protein Expression, Deisenroth Lab, SOX2 (gene 6657). In words: CCTE_Deisenroth_DEVTOX-GLR_Pluri_SOX2: CCTE's DevTox GLR-Pluri Assay Evaluation of SRY-box transcription factor 2 (SOX2) Protein Expression, Deisenroth Lab (AID 2284428). The method in brief:
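Percent SOX2+ RUES2-GLR cells, determined by fluorescence microscopy after 48 h and two 24-h-interval chemical exposures spanning 1 nM–200 uM, served as the endpoint. Values are expressed relative to 0.2% DMSO; total cell counts assessed viability.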

Experiment [10] concerns Brachyury (BRA) Protein Expression, Deisenroth Lab, TBXT (gene 6862). In words: CCTE_Deisenroth_DEVTOX-GLR_Pluri_BRA: CCTE's DevTox GLR-Pluri Assay Evaluation of Brachyury (BRA) Protein Expression, Deisenroth Lab (AID 2284429; active = hit-call score of the fitted dose curve at least 0.9, where 1 is the maximum). In a few lines:
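Mesoderm readout after 48 h differentiation of human RUES2-GLR cells, dosed twice (24-h intervals) at 1 nM - 200 uM. BRA+ frequency from fluorescence imaging of fixed, nuclear-stained cells, DMSO-corrected.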

The next experiment relates to SERPINA7 (gene 6906). Nature of the experiment: CCTE_GLTED_hTBG: CCTE's human Thyroxine-binding Globulin (TBG) Inhibition Assay, Great Lakes Toxicology and Ecology Division (GLTED) Lab (AID 2284343; active = hit-call score of the fitted dose curve at least 0.9, where 1 is the maximum;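 note: active chemicals lower fluorescence versus DMSO baseline by displacing probe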). In a few lines: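 Cell-free displacement of the fluorescent probe ANSA from human thyroxine-binding globulin after 2 h exposure. Read-out at ex 380/em 475 nm; DMSO baseline.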

The subject of experiment [11] is SRY-box transcription factor 2 (SOX2) Protein Expression, Deisenroth Lab, SOX2 (gene 6657). In words: CCTE_Deisenroth_DEVTOX-GLR_Endo_SOX2: CCTE's DevTox GLR-Endo Assay Evaluation of SRY-box transcription factor 2 (SOX2) Protein Expression, Deisenroth Lab (AID 2284412; active = hit-call score of the fitted dose curve at least 0.9, where 1 is the maximum). The method in brief: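 Endpoint is percent SOX2-positive cells (SOX2+ count/total cells) minus 0.2% DMSO control, from high-content imaging of fixed, nuclear-stained RUES2-GLR cells. Dosing twice at 24 h intervals over 48 h differentiation, 1 nM–200 uM in 10 points.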

The nature of experiment [12]: TAMU_PeakParms_SingleDonor1434_Asystole: Texas A&M University (TAMU) 1.5-hr Human Induced Pluripotent Stem Cell (iPSC)-derived Cardiomyocytes Calcium (Ca+2) Flux Assay for Cardiotoxicity: Asystole (quiescence of beating) (AID 2284328; active = hit-call score of the fitted dose curve at least 0.9, where 1 is the maximum). The method in brief: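 Human iPSC-derived cardiomyocytes (donor 1434) were exposed to 0.2, 1, 10 and 100 uM compound in 0.5% DMSO for 90 min at 37C. Ca2+-dye fluorescence gave average peak frequency; POD is EC95, a 95% beat-rate drop versus DMSO.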

Experiment [13] can be described thus: VALA_MIGHUV1_ScratchOnly_WoundArea: VALA Sciences human Umbilical Vein Endothelial Cell Migration (MIGHUV) Assay, Area of Scratch Wound Inhibited Recovery (AID 2284336; active = hit-call score of the fitted dose curve at least 0.9, where 1 is the maximum). The method in brief:
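Wound area remaining after 24 h recovery imaged by Hoechst nuclear fluorescence in scratched HUVEC cultures, chemicals added within 30 min of scratching across a 6-point series. Gain of signal fitted against 0.1% DMSO; cytochalasin D positive control.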

Experiment [14] in a line: VALA_TUBIPS_Agonist_CellCount: Viability Assessment in the VALA Sciences human iPS-derived Endothelial Tubule Formation (TUBIPS) Agonism Assay (AID 2284338; active = hit-call score of the fitted dose curve at least 0.9, where 1 is the maximum). As for the experimental part:
VALA_TUBIPS_Agonist is a cell-based, multiplexed assay that uses human iPS-derived endothelial cells (iPSC). Measurements were taken 72 hours after chemical dosing in a 96-well plate.VALA_TUBIPS_Agonist_CellCount is the one of two assay components measured from the VALA_TUBIPS_Agonist assay. It is designed to make measurements of viability, a form of viability reporter, as detected with fluorescence intensity signals by HCS Fluorescent Imaging technology. Data from the assay component VALA_TUBIPS_Agonist_CellCount was analyzed at the endpoint, VALA_TUBIPS_Agonist_CellCount, in the positive analysis fitting direction relative to DMSO as the negative control and baseline of activity. Using a type of viability reporter, loss-of-signal activity can be used to understand viability. To generalize the intended target to other relatable targets, this assay endpoint is annotated to the cell cycle intended target family, where the subfamily is cell count.
[…]

Experiment [15] in a line: VALA_TUBHUV_Agonist_TubuleLength: VALA Sciences human Umbilical Vein Endothelial Tubule Formation (TUBHUV) Agonism Assay (AID 2284337; active = hit-call score of the fitted dose curve at least 0.9, where 1 is the maximum). The method in brief:
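Tubule length quantified by CD31 immunofluorescence imaging after fixation. HUVEC-HDF co-cultures (1:3) pre-grown 3 days with 10 ng/ml VEGF, then dosed 3 days in VEGF medium; 0.1 % DMSO vehicle baseline.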

The nature of experiment [16]: IUF_NPC1_cytotoxicity_72hr: Cytotoxicity Assessment at 72 hours in the Leibniz Research Institute for Environmental Medicine (IUF) Neural Progenitor Cell Proliferation Assay (NPC1) (AID 2284332; active = hit-call score of the fitted dose curve at least 0.9, where 1 is the maximum;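 note: rising LDH signal means more cytotoxicity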). In a few lines: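 Cytotoxicity by LDH membrane-integrity assay on medium supernatants, fluorescence via resazurin reduction, after 3-day single exposure of primary hNPC spheres at 37C, pH 7.2-7.6 with growth factors. Fitted upward against baseline.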

Experiment [17] in a line: CCTE_Mundy_HCI_iCellGluta_NOG_NeuronCount: CCTE's Neurite Outgrowth Assay in iCellGluta cells for Neuron Count, Mundy Lab (AID 2284340; active = hit-call score of the fitted dose curve at least 0.9, where 1 is the maximum;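 note: cells fixed about 48 h after compound addition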). In a few lines: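 Neuron count read by automated high-content imaging of Hoechst 33342 and betaIII-tubulin/Alexa Fluor-488 labelling in human iPSC glutamatergic neurons. Activity fitted relative to DMSO.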
A short description of experiment [18]: CCTE_Mundy_HCI_iCellGluta_NOG_NeuriteCount: CCTE's Neurite Outgrowth Assay in iCellGluta cells for Neurite Count, Mundy Lab (AID 2284342; active = hit-call score of the fitted dose curve at least 0.9, where 1 is the maximum;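 note: chemical exposure about 48 hours starting 2 hours after plating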).

Results filed as inconclusive are left out. Calls of active or inactive are those of the source. Rule for the calls, unless noted: active = hit-call score of the fitted dose curve at least 0.9, where 1 is the maximum; inactive = score below 0.9.

For the compound `CC1=C(/C=C/C(C)=C/C=C/C(C)=C/CO)C(C)(C)CCC1`, the AC50 in experiment [1] was 67.5 µM (active); in experiment [2], 34.6 µM (active); in experiment [3], 33.5 µM (active); in experiment [4], 55.7 µM (active); in [5], 33.6 µM (active); in [6], 66 µM (active). The AC50 in [7] is 34.7 µM (active); in [8], 39.3 µM (active); in experiment [9] it was 19.8 µM (active); in experiment [10], 26.8 µM (active).

Turning to `COc1cc(S(=O)(=O)O)c(C)cc1N=Nc1c(O)ccc2cc(S(=O)(=O)O)ccc12`, the AC50 in the experiment on SERPINA7 (gene 6906) was 35 µM (active).

As for `COc1ccc2c(c1)c(CC(=O)O)c(C)n2C(=O)c1ccc(Cl)cc1`, the AC50 in experiment [1] was 5.9 µM (active); in experiment [2], 10.2 µM (active); in experiment [3], 15.5 µM (active); in the experiment with SERPINA7 (gene 6906), 1.71 µM (active); in [4], 17 µM (active); in experiment [11] it was 6.34 µM (active). The AC50 was 16 µM (active) in experiment [5]; 12.5 µM (active) in [6]; 10.1 µM (active) in experiment [7]; 2.61 µM (active) in [8]; 6.52 µM (active) in experiment [9]; 6.56 µM (active) in experiment [10].

Turning to `O=C(O)CCCCC(=O)O`, the result in experiment [12] was inactive.

With `Nc1ccc(S(=O)(=O)c2ccc(N)cc2)cc1`, in the experiment with SERPINA7 (gene 6906), the AC50 was 50 µM (active).

Regarding `Cc1ccc(C)c(O)c1C`, the AC50 in the experiment on SERPINA7 (gene 6906) was 33.1 µM (active).

For `Cc1cc(NC(=O)C(=O)O)cc(C)c1Oc1ccc(O)c2c1CCC2`, the compound was classed as inactive in experiment [13] and in experiment [14]. In addition, in the experiment with SERPINA7 (gene 6906), the AC50 is 0.667 µM (active).

As to `Cc1cccc(Nc2cc(Cl)nc(SCC(=O)O)n2)c1C`, the AC50 with SERPINA7 (gene 6906) was 22 µM (active).

In the case of `CCOC(=O)C(C)(C)Oc1ccc(Cl)cc1`, the AC50 in the experiment with SERPINA7 (gene 6906) was 24.9 µM (active).

Take `CCCc1cc(=O)[nH]c(=S)[nH]1`: the result in experiment [12], in [1], in [2], in experiment [13], in [15] and in experiment [14] was inactive. In addition, the outcome in experiment [3], in experiment [4], in [5], in experiment [6], in experiment [7] and in [8] was inactive. Also, the call in experiment [9] and in experiment [10] was inactive.

As to `C[Si]1(C)O[Si](C)(C)O[Si](C)(C)O[Si](C)(C)O1`, the compound was classed as inactive in [16], in experiment [17] and in experiment [18].

On to `O=c1[nH]cc(F)c(=O)[nH]1`, for which the result in experiment [12] was inactive. The AC50 is 16.5 µM (active) in experiment [1]; 5.95 µM (active) in [2]; 8.47 µM (active) in [3]; 22 µM (active) in [4]; 34.3 µM (active) in [11]; 9.06 µM (active) in [5]. Moreover, the concentration at half-maximal activity (AC50) in experiment [6] is 20.3 µM (active); in experiment [7] it was 5.89 µM (active); in experiment [8], 7.95 µM (active); in experiment [9], 7.1 µM (active); in [10], 7.54 µM (active).
